Experimental data published in PubChem BioAssay.
Active and inactive are the calls of the source.

Tests used:
[1] = optical density shifts of acrAB sulA E. coli – strain DRC41, OD650, 48 h, E. coli filamentation inducer project, primary screen (AID 1152); conditions: higher = more signal, called active from +8 up or from −8 down;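 further: E. coli MC1000 strain DRC41 lacking acrAB efflux pump and sulA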
[2] = probe aLefty1 binding on compound microarray – biochemical, small-molecule microarray, 635/667 nm fluorescence, primary screen (AID 1153); conditions: higher = more signal;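 further: score merges spot fluorescence with signal-to-noise ratio from the scanned slide images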
[3] = plasmodial surface anion channel blockers, osmotic lysis – cell-based, P. falciparum Indochina, OD700, 1 h, primary screen (AID 1154); conditions: P. falciparum Indochina infected RBC osmotic lysis, higher = more signal, called active from +8 up or from −8 down
[4] = plasmodial surface anion channel blockers, osmotic lysis – cell-based, P. falciparum Indochina, OD700, 2 h, primary screen (AID 1155);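 further: lysis reports solute entry through the parasite surface anion channel PSAC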; conditions: P. falciparum Indochina infected erythrocytes, higher = more signal, called active from +8 up or from −8 down
[5] = changes in parasitized red cell lysis, either direction – P. falciparum Indochina, OD700, 3 h, PSAC antagonist project, primary screen (AID 1156); conditions: P. falciparum-infected erythrocytes, osmotic lysis, higher = more signal, called active from +8 up or from −8 down
[6] = plasmodial surface anion channel blockers, osmotic lysis – cell-based, P. falciparum Indochina, OD700, 18 h, primary screen (AID 1157); conditions: P. falciparum Indochina infected erythrocytes, osmotic lysis OD700, 18 h; higher = more signal, called active from +8 up or from −8 down
[7] = S6 kinase pathway phospho-S6 level changes – cell-based, A549, cytoblot, luminescence, serum-stimulated, primary screen (AID 1158); conditions: 5 h, higher = more signal;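 further: serum-stimulated A549 lung adenocarcinoma cells; signal is phosphorylated S6 detected by cytoblot immunostaining with HRP secondary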
[8] = target: NADPH oxidase 2 (Homo sapiens) (UniProt P04839); assay: compounds shifting NOX2 Amplex Red fluorescence – cell-based, HEK293-NOX2, PMA-stimulated, NOX inhibitor project, primary screen (AID 1159); conditions: 45 min, higher = more signal, called active from +8 up or from −8 down; further: test concentration not given here
[9] = target: NADPH oxidase 4 (Homo sapiens) (UniProt Q9NPH5); assay: compounds shifting NOX4 Amplex Red fluorescence – cell-based, HEK293-NOX4, tetracycline-induced, NOX inhibitor project, primary screen (AID 1160); conditions: HEK293-NOX4, Amplex Red H2O2 fluorescence, 45 min; higher = more signal, called active from +8 up or from −8 down
[10] = target: NADPH oxidase 5 (Homo sapiens) (UniProt Q96PH1); assay: compounds shifting NOX5 Amplex Red fluorescence – cell-based, HEK293-NOX5, NOX inhibitor project, primary screen (AID 1161); conditions: HEK293-NOX5, ionomycin, 45 min, higher = more signal
[11] = compound effects on lung adenocarcinoma cell viability – A549, calcein-AM fluorescence, 48 h, basal, profiling panel (AID 1162); conditions: higher = more signal; further: test concentration not given here
[12] = compound effects on differentiated 3T3-L1 adipocyte viability – cell-based, 3T3-L1 adipocytes, calcein-AM fluorescence, 48 h, basal, profiling panel (AID 1163); conditions: 3T3-L1 adipocytes viability, higher = more signal; further: test concentration not given here
[13] = compound effects on hepatocellular carcinoma cell viability – HepG2, calcein-AM fluorescence, 48 h, basal, profiling panel (AID 1164); conditions: higher = more signal; further: test concentration not given here
[14] = compound effects on multiple myeloma cell viability – MM1S, calcein-AM fluorescence, 48 h, basal, profiling panel (AID 1165); conditions: higher = more signal; further: test concentration not given here
[15] = calcein-AM signal in unstimulated myeloma cells – cell-based, calcein-AM fluorescence, 48 h, PK04 Diversity Set, profiling panel (AID 1166); conditions: RPMI8226 myeloma viability, higher = more signal;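 further: cells grown under basal conditions without added stimulus; test concentration not given here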
[16] = JC-1 mitochondrial signal, unstimulated HepG2 cells – cell-based, JC-1 fluorescence, 24 h, 100 nL compound, profiling panel (AID 1167); conditions: HepG2 mitochondrial potential, higher = more signal; further: test concentration not given here
[17] = JC-1 mitochondrial signal, unstimulated adipocytes – cell-based, JC-1 fluorescence, 3T3-L1 adipocytes, 24 h, 100 nL compound, profiling panel (AID 1168); conditions: JC-1 mitochondrial fluorescence, higher = more signal, called active from +8 up or from −8 down; further: test concentration not given here
[18] = JC-1 mitochondrial signal, unstimulated myeloma cells – cell-based, JC-1 fluorescence, RPMI8226, 24 h, 100 nL compound, profiling panel (AID 1169); conditions: JC-1 mitochondrial potential fluorescence, higher = more signal; further: test concentration not given here
[19] = JC-1 mitochondrial signal, unstimulated MM1S myeloma – cell-based, JC-1 fluorescence, 24 h, 100 nL compound, profiling panel (AID 1170); conditions: MM1S mitochondrial potential, higher = more signal; further: test concentration not given here
[20] = resazurin metabolic signal in A549 cells – cell-based, resazurin fluorescence, 24 h, PK04 Diversity Set, profiling panel (AID 1171); conditions: A549 viability, higher = more signal, called active from +8 up or from −8 down; further: test concentration not given here

Sequence of NADPH oxidase 4 (Homo sapiens) (Q9NPH5 whole entry, looked up): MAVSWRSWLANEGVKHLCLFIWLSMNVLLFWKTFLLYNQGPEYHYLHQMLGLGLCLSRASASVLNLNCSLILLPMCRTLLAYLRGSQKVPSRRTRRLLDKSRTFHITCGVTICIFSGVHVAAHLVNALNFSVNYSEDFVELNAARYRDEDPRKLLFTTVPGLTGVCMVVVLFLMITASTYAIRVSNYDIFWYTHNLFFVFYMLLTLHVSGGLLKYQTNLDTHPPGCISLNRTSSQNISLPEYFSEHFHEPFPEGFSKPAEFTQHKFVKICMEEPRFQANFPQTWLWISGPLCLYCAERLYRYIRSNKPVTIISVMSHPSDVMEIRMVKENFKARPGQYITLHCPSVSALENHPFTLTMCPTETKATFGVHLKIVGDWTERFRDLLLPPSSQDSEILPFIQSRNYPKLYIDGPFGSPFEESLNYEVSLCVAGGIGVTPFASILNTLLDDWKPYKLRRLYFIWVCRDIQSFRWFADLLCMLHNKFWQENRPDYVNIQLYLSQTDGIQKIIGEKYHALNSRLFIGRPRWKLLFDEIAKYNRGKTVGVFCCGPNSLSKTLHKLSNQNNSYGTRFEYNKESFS
Sequence of NADPH oxidase 2 (Homo sapiens) (P04839 whole entry, looked up): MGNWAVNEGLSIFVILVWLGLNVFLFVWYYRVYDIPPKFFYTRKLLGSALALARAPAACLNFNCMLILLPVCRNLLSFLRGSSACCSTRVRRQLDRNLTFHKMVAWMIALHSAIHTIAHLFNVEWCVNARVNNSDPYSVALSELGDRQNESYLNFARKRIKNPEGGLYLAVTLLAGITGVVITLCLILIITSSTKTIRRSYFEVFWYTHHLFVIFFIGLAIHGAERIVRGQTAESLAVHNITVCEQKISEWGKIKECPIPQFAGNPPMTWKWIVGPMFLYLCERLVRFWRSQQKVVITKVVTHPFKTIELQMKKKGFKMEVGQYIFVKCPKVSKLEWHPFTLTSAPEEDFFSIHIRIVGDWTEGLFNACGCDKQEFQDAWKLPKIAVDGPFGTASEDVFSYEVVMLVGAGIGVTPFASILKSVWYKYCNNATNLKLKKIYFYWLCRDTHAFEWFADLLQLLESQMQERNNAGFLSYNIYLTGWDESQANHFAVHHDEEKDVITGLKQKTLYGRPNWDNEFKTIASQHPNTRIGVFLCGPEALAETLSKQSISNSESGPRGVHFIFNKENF
Sequence of NADPH oxidase 5 (Homo sapiens) (Q96PH1 whole entry, looked up): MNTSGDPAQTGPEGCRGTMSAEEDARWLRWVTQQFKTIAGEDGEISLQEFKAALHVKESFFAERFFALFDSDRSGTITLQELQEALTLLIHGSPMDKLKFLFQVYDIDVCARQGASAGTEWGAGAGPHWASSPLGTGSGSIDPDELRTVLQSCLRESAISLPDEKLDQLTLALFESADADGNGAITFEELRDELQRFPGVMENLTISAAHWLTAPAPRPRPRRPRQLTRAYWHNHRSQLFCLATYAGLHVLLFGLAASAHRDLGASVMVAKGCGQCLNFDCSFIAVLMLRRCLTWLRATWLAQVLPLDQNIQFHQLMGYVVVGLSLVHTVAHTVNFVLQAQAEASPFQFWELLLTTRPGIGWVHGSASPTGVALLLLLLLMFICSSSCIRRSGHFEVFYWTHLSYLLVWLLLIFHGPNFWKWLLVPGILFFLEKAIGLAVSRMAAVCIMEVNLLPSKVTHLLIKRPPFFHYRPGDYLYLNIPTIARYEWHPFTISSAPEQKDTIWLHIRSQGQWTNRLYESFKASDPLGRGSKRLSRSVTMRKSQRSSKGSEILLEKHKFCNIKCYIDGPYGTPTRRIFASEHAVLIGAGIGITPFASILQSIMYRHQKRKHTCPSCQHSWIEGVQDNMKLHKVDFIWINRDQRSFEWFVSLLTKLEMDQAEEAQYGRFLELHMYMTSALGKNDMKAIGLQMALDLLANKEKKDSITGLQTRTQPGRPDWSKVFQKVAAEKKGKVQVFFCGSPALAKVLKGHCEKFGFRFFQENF

Compound | z-score [1] | composite z-score [2] | z-score [3] | z-score [4] | z-score [5] | z-score [6] | z-score [7] | z-score [8] | z-score [9] | z-score [10] | z-score [11] | z-score [12] | z-score [13] | z-score [14] | z-score [15] | z-score [16] | z-score [17] | z-score [18] | z-score [19] | z-score [20]
[N-]=[N+]=Nc1ccccc1[C@H]1OC(c2ccc(OCCCO)cc2)=N[C@@]1(CCS(=O)(=O)c1ccccc1)C(=O)NCc1ccccc1 | -0.795 (inactive) | 0.373 | 28.1 (active) | 27.8 (active) | 1.64 (inactive) | 1.92 (inactive) | -0.234 | 0.443 (inactive) | 0.184 (inactive) | -0.852 | -0.0804 | -0.337 | -0.777 | -0.99 | -0.816 | -0.337 | -0.327 (inactive) | -0.929 | -0.673 | 1.09 (inactive)
O=C(CS)NCCCCCNC(=O)[C@H]1C[C@H]2C(=O)NCC(=O)N2[C@H]1c1cccc(OCCO)c1 | 1.43 (inactive) | -0.142 | 0.0198 (inactive) | -0.851 (inactive) | -4 (inactive) | -2.1 (inactive) | -0.61 | 0.448 (inactive) | 1.08 (inactive) | 0.664 | 0.54 | 0.0451 | -0.203 | 0.304 | 0.111 | -0.342 | -0.0834 (inactive) | 0.127 | 0.112 | 0.768 (inactive)
O=C1N(CCS(=O)(=O)c2ccccc2)c2ccccc2[C@@H]2OC(c3ccc(OCCCO)cc3)=N[C@]12Cc1ccccc1 | 0.0442 (inactive) | -0.081 | 30.9 (active) | 24.6 (active) | 2.85 (inactive) | 6.38 (inactive) | 2.01 | -2.55 (inactive) | 0.645 (inactive) | -1.18 | 0.661 | 1.33 | 0.993 | -2.75 | -1.58 | 0.637 | 2.24 (inactive) | -0.407 | -0.989 | -2.13 (inactive)
CCOC(=O)C1=CC[C@@H](c2ccccc2)N(S(=O)(=O)c2ccc(C)cc2)[C@H]1c1ccc(CC)cc1 | -0.688 (inactive) | 0.166 | 0.874 (inactive) | 0.991 (inactive) | -0.862 (inactive) | 0.361 (inactive) | -0.253 | 0.711 (inactive) | 0.029 (inactive) | 0.46 | -0.516 | -0.932 | -0.217 | 0.677 | 0.0825 | 5.94 | -0.149 (inactive) | -0.27 | -1.84 | 1.48 (inactive)
